In all, about 2,100 compounds went through this assay and about 1,100 (52%) were called active. About 27% were inconclusive and are not listed. So high a share suggests a set chosen from earlier hits. The list shows a part of the results. Values without a mark were called inactive. Calls follow the shape of the dose curve; as a rule, active = well fitted inhibition curve with a large enough effect; inconclusive = small, poorly fitted or top-dose-only effect; inactive = no such curve, though single readings can be large or run the other way.
Potency is read from the fitted curve at half-maximal effect.

Chain of DNA dC->dU-editing enzyme APOBEC-3G (Homo sapiens) (Q9HC16 whole entry, looked up): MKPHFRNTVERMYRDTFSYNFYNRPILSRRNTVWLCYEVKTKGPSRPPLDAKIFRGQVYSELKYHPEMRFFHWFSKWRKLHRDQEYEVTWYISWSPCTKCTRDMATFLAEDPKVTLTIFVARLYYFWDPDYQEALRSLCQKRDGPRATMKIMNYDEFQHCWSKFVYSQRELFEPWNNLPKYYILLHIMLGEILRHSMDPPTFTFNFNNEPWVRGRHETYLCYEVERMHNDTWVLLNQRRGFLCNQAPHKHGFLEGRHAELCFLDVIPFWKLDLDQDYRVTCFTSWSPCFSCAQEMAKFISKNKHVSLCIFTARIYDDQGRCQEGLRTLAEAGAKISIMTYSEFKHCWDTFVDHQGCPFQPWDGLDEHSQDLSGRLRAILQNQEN

The target of the assay is DNA dC->dU-editing enzyme APOBEC-3G (Homo sapiens) (UniProt Q9HC16). Kind of assay: qHTS for inhibitors of Vif-A3G interactions: Cherry picks counterscreen.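 Also: hits raise yellow fluorescence by blocking Vif-driven A3G-eYFP degradation; nearly all actives have a fitted effect of over 70% in size.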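 As to max response: max response given as percent of control signal.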 Particulars: HeLa A3G-eYFP + Vif (tagged APOBEC3G with the HIV-1 protein that degrades it), eYFP fluorescence, 24 h. Summed up:
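Readout is eYFP fluorescence (488 nm excitation, 500-530 nm emission) measured on Acumen Explorer after 24 h compound exposure, several concentrations, at 37 deg C. Cells: HeLa stably co-expressing Vif and C-terminally eYFP-tagged A3G; MG132 positive control.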
For orientation: In qHTS, concentration-response curves come from the screen itself.
Consider `CCS(=O)(=O)Nc1cccc(C2=NN(C(=O)c3ccco3)C(c3ccco3)C2)c1` (stereo unspecified), for which the Potency was 14 µM (active).
`CN(C)c1ccc(C2C=C(c3ccc(Cl)cc3OC(F)F)Nc3ncnn32)cc1` (stereo unspecified): the Potency was 15.8 µM (active).
For the compound `CC(=O)Nc1ccc(NC(=O)C/C(C)=N/NC(N)=S)cc1`, the max response is 2.45%.
For the compound `C=CCN1C(=O)/C(=C\C=C2\N(C)c3ccccc3C2(C)C)SC1=S`, the Potency was 0.291 µM (active).
Turning to `N#Cc1c(Nc2ccccc2)[n+]([O-])c2ccc(Cl)cc2[n+]1[O-]`, the max response is 26.1%.
On to `CC(=O)c1c(C)[nH]c(C(=O)Nc2ccc(Cl)cc2F)c1C`, for which the max response is -22.8%.
In the case of `Cc1ccc(/C=C/c2ccc(N(C)C)cc2)[n+](C)c1`, the Potency was 17.7 µM (active).
The same measure, in the same setting: with `CCn1c(/C=C/c2ccc([N+](=O)[O-])o2)nc2ccccc2c1=O` the figure was 20.6 µM (active).
Consider `CCNC(=S)N/N=C(\C)c1ccc(N2CCOCC2)cc1`, for which the max response was -8.21%.
In the case of `COc1cccc2nccc(/C=C/c3ccc(N(C)C)cc3)c12`, the Potency was 18.4 µM (active).
Still for that read-out and setting: with `O=C(Cc1n[nH]c(=O)c2ccccc12)OCC(=O)c1ccc2c(c1)OCCO2` the figure was 2.8 µM (active).
Consider `CC(C)CC[n+]1ccccc1/C=C/c1ccc(N(C)C)cc1`, for which the Potency was 16.4 µM (active).
Same read-out and setting: then `O=C1CC(c2cc(Br)ccc2F)c2cc3c(cc2N1)CCC3` (stereo unspecified), with 1.4 µM (active).
Take `O=c1c2cc3ccccc3n2cnn1Cc1ccccc1F`: the Potency is 12.5 µM (active).
On the same count and under the same terms, with `O=C(NCc1cccnc1)c1cccc(NS(=O)(=O)c2ccc(Br)cc2)c1` the figure was 4.44 µM (active).
Same read-out and setting: then `Cc1nnc(N2C(=O)c3cccc4c([N+](=O)[O-])ccc(c34)C2=O)s1`, with 20.6 µM (active).
Turning to `C=CCSc1nc2sc3c(c2c(=O)n1CC)CCC3`, the max response was -26.5%.
As for `O=C(N/N=C/c1cccc2ccccc12)c1cc2ccccc2o1`, the Potency was 9.94 µM (active).
`COc1ccc(/C=C(/C(=O)c2cccs2)N2C=CC=CC2=C(C#N)C#N)cc1`: the Potency was 15.8 µM (active).
Still for that read-out and setting: with `CC(C)n1cc(/C=C/c2cc[n+](C)cc2)c2ccccc21` the figure was 3.53 µM (active); with `CCN(C)c1ccc(/C=C/c2ccnc3ccccc23)cc1`, 18.4 µM (active).
The same measure, in the same setting: with `CC[n+]1cc(C)ccc1/C=C/c1ccc(N(C)C)cc1` the figure was 17.7 µM (active).
Take `C=CCn1cc(/C=C/c2cc[n+](C)cc2)c2ccccc21`: the Potency is 0.886 µM (active).
As to `Cc1cccc(C(=O)NC(=S)N2CCc3ccccc3C2)c1`, the max response was -2.8%.
Take `CCOC(=O)/C(=C/C1=CC(=C/N(C)C)/C(=O)O1)C(C)=O`: the max response is 1.47%.
For the compound `CCN(CC)c1ccc(/C=C2\SC(N)=NC2=O)cc1`, the Potency is 7.9 µM (active).

The values are drawn from PubChem BioAssay AID651813 (National Center for Advancing Translational Sciences (NCATS), 2012).
